KAT2A inh: blocks human GCN5L2 histone acetyltransferase. AID 504327. Potency, µM (series often up to 58.9 µM), for inactives: at the highest dose activity change, negative = inhibition, most hits filed as inhibitors. 0.21% of 390,000 active. GCN5L2 HAT assay, ThioGlo1 CoA-SH fluorescence. Q92830; note: potency is the fitted concentration of half-maximal effect
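Fluorescence readout, Ex340nm/Em540nm: ThioGlo1 (50uM final) reacts with free CoA thiol released as 20nM GCN5L2 acetylates H3(1-25) peptide (75uM) using acetyl-CoA (70uM). Compound and enzyme sat 15 min beforehand; 20 min room-temperature reaction.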
RECQ1 inh: RECQ1 (human) helicase inhibition | RECQ1 DNA unwinding, red fluorescence kinetic read | Potency, µM (highest dose often 57.3 µM), for inactives: at the highest dose activity, negative = inhibition, most hits filed as inhibitors | P46063 | 0.54% of 240,000 active;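 note: potency is the fitted concentration of half-maximal effect; plate controls were vehicle for no effect and no enzyme for full effect; nearly all actives have a fitted effect of over 30% in size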
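RECQ1T1 50 nM; forked duplex (20 bp + 30-nt ss tails) 200 nM, ATP 2 mM final; pH 8.0, 2 mM MgCl2, 2.5 ug/ml poly(dI-dC); 15 min compound preincubation; discontinuous kinetic read over 2 h at RT.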
APEX1 inh: APE1 (human) endonuclease inhibition; P27695; recombinant APE1, TAMRA/BHQ-2 abasic DNA cleavage fluorescence; Potency, µM (series often up to 65.8 µM), without a hit: at the highest dose activity change, negative = inhibition, most hits filed as inhibitors; 0.35% of 350,000 active; AID 2517;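 note: potency is the fitted concentration of half-maximal effect; plate controls were vehicle for no effect and reference inhibitor for full effect; nearly all actives have a fitted effect of over 55% in size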
Target sequence (P27695 whole entry, looked up): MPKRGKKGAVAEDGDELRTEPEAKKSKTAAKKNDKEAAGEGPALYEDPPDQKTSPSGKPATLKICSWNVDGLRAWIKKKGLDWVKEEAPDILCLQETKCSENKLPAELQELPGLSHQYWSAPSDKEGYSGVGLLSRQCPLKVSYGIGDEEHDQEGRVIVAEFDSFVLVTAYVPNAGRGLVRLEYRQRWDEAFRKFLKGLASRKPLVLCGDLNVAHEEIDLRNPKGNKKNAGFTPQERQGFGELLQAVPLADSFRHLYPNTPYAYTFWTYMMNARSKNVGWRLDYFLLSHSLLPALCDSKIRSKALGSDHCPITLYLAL
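APE1 at 0.75 nM preincubated 15 min at room temperature with compound. Reaction then started with 50 nM double-stranded THF-abasic substrate labelled with TAMRA/BHQ-2, and 525/598 nm fluorescence read kinetically. Activity taken as third-minus-first read difference, normalized to DMSO and NSC13755 controls.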
BLM inh: inhibitors of human Bloom syndrome helicase BLM; P54132; recombinant BLM DNA unwinding, fluorescence dequenching; Potency, µM (top dose mostly 56.1 µM), for inactives: top-dose activity change, negative = inhibition, usual class: inhibitors; 0.2% of 350,000 active; AID 2528;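 note: potency is the fitted concentration of half-maximal effect; plate controls were vehicle for no effect and no enzyme for full effect; nearly all actives have a fitted effect of over 35% in size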
FEN1 inh: blocks human flap endonuclease 1; Potency, µM (top dose mostly 114 µM), inactives show at the highest dose activity change, negative = inhibition, most hits filed as inhibitors; Recombinant FEN1 flap cleavage, fluorescence, 15 min; P39748; 0.35% of 390,000 active; note: potency is the fitted concentration of half-maximal effect; nearly all actives have a fitted effect of over 65% in size
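Concentration–response screening of FEN1 (10 nM): 15 min compound preincubation at room temperature, reaction started with 50 nM substrate and read at 0 and 15 min. Corrected, normalized data were fitted by a four-parameter Hill equation.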
PI5P4K alpha inh: inhibitors of human PI5P4K alpha | PI5P4Kalpha enzyme, ADP-Glo luminescence, 60 min; active compounds read low | AID 652105 | P48426 | max response, % | 1.2% of 330,000 active; active = max response of -50% or lower; inconclusive = between -30% and -50%; inactive = -30% or higher; note: value at the top dose of about 77 µM
Target sequence (P48426 whole entry, looked up): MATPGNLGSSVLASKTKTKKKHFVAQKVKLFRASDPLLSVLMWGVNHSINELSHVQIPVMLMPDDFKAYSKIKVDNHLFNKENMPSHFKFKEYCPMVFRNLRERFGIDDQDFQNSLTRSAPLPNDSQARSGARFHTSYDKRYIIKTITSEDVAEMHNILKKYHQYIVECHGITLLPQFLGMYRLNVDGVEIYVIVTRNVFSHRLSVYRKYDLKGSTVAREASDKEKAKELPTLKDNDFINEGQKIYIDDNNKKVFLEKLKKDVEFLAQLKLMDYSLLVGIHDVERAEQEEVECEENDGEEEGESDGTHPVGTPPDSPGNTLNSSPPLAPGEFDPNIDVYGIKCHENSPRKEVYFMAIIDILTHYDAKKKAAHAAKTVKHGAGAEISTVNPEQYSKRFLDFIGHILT
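Controls without substrate or without enzyme flank wells where PI5P4Kalpha converts substrate using 5 microM ATP (final). Incubation lasts 60 minutes at room temperature; ADP formed is read by ADP-Glo luminescence.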
The depositor's hits bear a star. Shown are actives, neighbours in structure and some others; about 1.5% of the full set was active somewhere. Unless noted, calls come from the whole dose curve; as a rule, active = well fitted curve in the direction sought with a large enough effect; inconclusive = small, poorly fitted or top-dose-only effect, or another doubt; inactive = no such curve, though single readings can be large; an effect the other way counts as inactive or inconclusive. Unless noted, % is set by controls: 0 for no effect and ±100 for the full control effect.

How did COc1cc(-c2ccc(Nc3ccccc3C(=O)O)c(OC)c2)ccc1Nc1ccccc1C(=O)O do in these assays?
KAT2A inh: -4%; RECQ1 inh: inconclusive; APEX1 inh: -11%; BLM inh: -17%; FEN1 inh: inconclusive; PI5P4K alpha inh: -89*

What do the screens show for `O=C(O)c1ccc2c(c1)[C@@H]1C=CC[C@@H]1[C@H](c1ccccn1)N2`?
FEN1 inh: 32µM*

How did NCCCC[C@H](NC(=O)[C@H](Cc1c[nH]c2ccccc12)NC(=O)[C@H](CC(=O)O)NC(=O)[C@H](Cc1cnc[nH]1)NC(=O)[C@H](CO)NC(=O)[C@H](Cc1c[nH]c2ccccc12)NC(=O)[C@H](Cc1cnc[nH]1)NC(=O)[C@@H]1CCC(=O)N1)C(=O)N1CCC[C@H]1C(=O)NCC(N)=O do in these assays?
KAT2A inh: 42%; RECQ1 inh: -16%; APEX1 inh: -1%; BLM inh: -2%

How did Cc1ccc(C)c(N/C(N)=N/c2nc(C)cc(C)n2)c1 do in these assays?
KAT2A inh: 1%; RECQ1 inh: 22%; APEX1 inh: -3%; BLM inh: 83%; FEN1 inh: 50µM*; PI5P4K alpha inh: 4

What do the screens show for `Cc1noc(C)c1-c1ccc2ncnc(NCc3ccc(Br)cc3)c2c1`?
RECQ1 inh: -2%; APEX1 inh: inconclusive; BLM inh: -5%

Results for COc1ccc(C(=O)OCC(=O)NCCCc2ccccc2)cc1[N+](=O)[O-] ?
KAT2A inh: 8%; RECQ1 inh: inactive; APEX1 inh: 4%; BLM inh: 2%; FEN1 inh: -2%; PI5P4K alpha inh: 2

How did Cc1ccc2oc(-c3ccc(C)c(NC(=O)COc4ccc(Cl)cc4C)c3)nc2c1 do in these assays?
FEN1 inh: -18%

Results for CN(C)C1(CN=Cc2cc(Cl)cc([N+](=O)[O-])c2O)CCCCC1 ?
KAT2A inh: -22%; APEX1 inh: 25%; BLM inh: -12%; FEN1 inh: -20%; PI5P4K alpha inh: -62*

What do the screens show for `Cc1ccc(-c2csc3ncnc(Sc4nnnn4C4CC4)c23)cc1`?
FEN1 inh: -17%

How did O=C1N=c2ccccc2=C1c1sc(=O)[nH]c1O do in these assays?
KAT2A inh: -3%; RECQ1 inh: inactive; APEX1 inh: 9%; BLM inh: -2%; FEN1 inh: -2%; PI5P4K alpha inh: -87*

Results for O=C(O)c1ccccc1-c1c2cc(Br)c(=O)c(Br)c-2oc2c(Br)c(O)c(Br)cc12 ?
KAT2A inh: 22µM*; RECQ1 inh: 32µM*; APEX1 inh: inconclusive; BLM inh: 28µM*

What do the screens show for `CN1CCN(C(c2ccc(Cl)cc2)c2cc(Cl)c3cccnc3c2O)CC1` (stereo not drawn)?
KAT2A inh: -6%; APEX1 inh: 32%; BLM inh: -3%; FEN1 inh: inconclusive; PI5P4K alpha inh: -62*

How did Cc1cc2nccc(C)c2cc1C do in these assays?
FEN1 inh: -13%

What do the screens show for `Cc1ccnc2nc(C(=O)OCC(=O)c3ccc(NC(=O)CC(C)C)cc3)nn12`?
KAT2A inh: -9%; APEX1 inh: -12%; FEN1 inh: -11%; PI5P4K alpha inh: -27

Results for CN(C(=O)c1nc(-c2cccc(F)c2)n2c1CCCCC2)c1ccccc1F ?
KAT2A inh: -10%; BLM inh: -3%; FEN1 inh: 4%

How did CC1CC=CC2C1C(=O)N(Cc1ccccc1)C2c1ccc(-c2ccc(N(C)C)cc2)cc1F (stereo not drawn) do in these assays?
RECQ1 inh: 1%; APEX1 inh: -2%; BLM inh: -8%; FEN1 inh: -22%

How did O=c1[nH]c(=S)[nH]nc1Cc1ccc(Cl)c(Cl)c1 do in these assays?
KAT2A inh: -3%; APEX1 inh: 59%; BLM inh: -1%; FEN1 inh: 2%; PI5P4K alpha inh: -76*

Results for COc1cc2c(NC3CCN(C(C)C)CC3)nc(N3CCCN(C)CC3)nc2cc1OCCOCCN1CCCC1 ?
FEN1 inh: 20µM*

Results for CC1(C)C(=O)Nc2ccccc2N1C(=O)COC(=O)c1cccc(O)c1 ?
KAT2A inh: -12%; APEX1 inh: -17%; FEN1 inh: -13%; PI5P4K alpha inh: inconclusive

Results for O=C(NNc1cccc(Cl)n1)c1ccccc1CC[N+](=O)[O-] ?
KAT2A inh: -7%; RECQ1 inh: -7%; APEX1 inh: 0%; BLM inh: -1%; FEN1 inh: -12%; PI5P4K alpha inh: -78*

How did CC(=O)C1=C(c2ccccc2)NC(=S)NC1c1cc(Cl)c(OC(C)C)c(Cl)c1 (stereo not drawn) do in these assays?
KAT2A inh: -13%; RECQ1 inh: -22%; APEX1 inh: -7%; BLM inh: -9%; FEN1 inh: -4%; PI5P4K alpha inh: 1

What do the screens show for `O=C(C[n+]1c2ccccc2cc2ccccc21)c1ccc(F)cc1`?
FEN1 inh: 0%

What do the screens show for `Cc1cc(C)n2c(SCC(=O)N(CCC#N)c3ccc4c(c3)OCCO4)nnc2n1`?
PI5P4K alpha inh: -61*

How did CC(C)C[C@H](NC(=O)[C@H](CCCCN)NC(=O)[C@H](CCCNC(=N)N)NC(=O)[C@H](C)NC(=O)[C@H](CO)NC(=O)[C@H](CCCCN)NC(=O)[C@H](CCCNC(=N)N)NC(=O)[C@H](C)NC(=O)CNC(=O)[C@@H](NC(=O)[C@H](Cc1ccccc1)NC(=O)CNC(=O)CNC(=O)[C@@H](N)Cc1ccccc1)[C@@H](C)O)C(=O)N[C@@H](C)C(=O)N[C@@H](CC(N)=O)C(=O)N[C@@H](CCC(N)=O)C(=O)O do in these assays?
KAT2A inh: 0%; RECQ1 inh: 8%; APEX1 inh: 2%; BLM inh: 32%

What do the screens show for `CCOC(=O)c1c(C)oc2c1c(CN1CCN(C(=O)OCC)CC1)c(O)c1ccccc12`?
KAT2A inh: -9%; RECQ1 inh: -11%; APEX1 inh: -4%; BLM inh: -9%; FEN1 inh: -19%; PI5P4K alpha inh: -56*

Results for CCCS(=O)(=O)c1ncc(Cl)c(C(=O)Nc2sc3c(c2C(=O)NCC)CCCC3)n1 ?
FEN1 inh: 0%

What do the screens show for `CC(=O)c1ccc(/C=C/c2nc3ccccc3n2C)o1`?
KAT2A inh: 11µM*; RECQ1 inh: -18%; APEX1 inh: inconclusive; BLM inh: -8%; FEN1 inh: -4%; PI5P4K alpha inh: -1

How did O=C(c1ccccc1)C(I)(I)N1CCOCC1 do in these assays?
FEN1 inh: 13%

How did S=c1[nH]c2cc3ccccc3cc2[nH]1 do in these assays?
KAT2A inh: -29%; RECQ1 inh: -10%; APEX1 inh: -11%; BLM inh: -9%; FEN1 inh: 1%; PI5P4K alpha inh: -4
